# Inconclusive results are not listed. Unmarked numbers belong to inactive results. The source made the active and inactive calls. Calls follow the shape of the dose curve; as a rule, active = well fitted cell-killing curve with a large enough effect; inconclusive = small, poorly fitted or top-dose-only effect, or effect the other way; inactive = no such curve, though single readings can be large or run the other way.
# System: Hek293T
# Assay: Confirmatory qHTS for gynecologic anti-cancer compounds from libraries of approved drugs and bioactive compounds; also: nearly all actives have a fitted effect of over 55% in size
# Details: gynecologic cancer cell panel viability, ATPlite luminescence, 48 h; series mostly up to 57.6 µM; activity change, negative = viability loss: at the top concentration
# How it was run: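 Cells (1,000/well) plated 16 h, then exposed 48 h at 37 °C to 11 concentrations (1:3) from 57.5 uM to 0.977 nM. Viability by ATPlite luminescence after 15 min; IC50 derived, with HEK 293T used for selectivity index.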
# % is scaled to controls: 0 for no effect and ±100 for the full control effect; potency is read from the fitted curve at half-maximal effect.
SMILES,"activity change, negative = viability loss",Potency
CC(=O)O[C@H]1C(=O)[C@@]2(C)[C@H]([C@H](OC(=O)c3ccccc3)[C@]3(O)C[C@H](OC(=O)[C@H](O)[C@@H](NC(=O)c4ccccc4)c4ccccc4)C(C)=C1C3(C)C)[C@]1(OC(C)=O)CO[C@@H]1C[C@@H]2O,4.91% [at 10.7 µM],
COc1cc(Nc2ncc(F)c(Nc3ccc4c(n3)N(COP(=O)(O)O)C(=O)C(C)(C)O4)n2)cc(OC)c1OC,-15.2%,
CC(C)(C)C(=O)OCOP(=O)(COCCn1cnc2c(N)ncnc21)OCOC(=O)C(C)(C)C,,3.43 µM (active)
CCOc1cc2ncc(C#N)c(Nc3ccc(F)c(Cl)c3)c2cc1NC(=O)/C=C/CN(C)C,,15.3 µM (active)
O=C(c1ccc(F)c(F)c1Nc1ccc(I)cc1F)N1CC(O)([C@@H]2CCCCN2)C1,,24.3 µM (active)
CN1CCCC(n2nc(Cc3ccc(Cl)cc3)c3ccccc3c2=O)CC1 (stereo unspecified),,17.2 µM (active)
Cc1csc(NC(=O)c2sc3nc4c(c(C(F)(F)F)c3c2N)CCC4)n1,,0.769 µM (active)
Cc1c(C)n(Cc2ccc(-c3ccccc3C(=O)O)cc2)c2ccc(C(=O)N[C@@H](C)c3ccc([N+](=O)[O-])cc3)cc12,-31.7%,
O=c1[nH]c(=O)n([C@H]2C[C@H](O)[C@@H](CO)O2)cc1F,,1.37 µM (active)
Cc1cc(Nc2nc(N[C@@H](C)c3ncc(F)cn3)ncc2Cl)n[nH]1,17.7%,
CN1CCN(Cc2ccc(NC(=O)Nc3ccc(Oc4cc(NC(=O)C5CC5)ncn4)cc3)cc2C(F)(F)F)CC1,,7.69 µM (active)
CN(NC(=O)CC(=O)NN(C)C(=S)c1ccccc1)C(=S)c1ccccc1,,0.0611 µM (active)
CC(C)Oc1ccc(C(=O)NC(CNC(=O)CN(C)C)Cc2ccc(-c3cn4cccc(C(C)O)c4n3)cc2)cc1Cl (stereo unspecified),-16.2%,
CC(C)Nc1cc(-c2c[nH]c(C(=O)N[C@H](CO)c3cccc(Cl)c3)c2)c(Cl)cn1,-4.93%,
Cc1ccn(-c2ccc(-c3ncco3)cc2)c(=O)c1-c1ccc2nc(N)ncc2c1,0.323%,
CN1C2CCC1CC(OC(=O)[C@H](CO)c1ccccc1)C2 (stereo partly specified),0.591%,
COc1cc2c(NC3CCN(C(C)C)CC3)nc(C3CCCCC3)nc2cc1OCCCN1CCCC1,,9.68 µM (active)
CC(C)c1nn(-c2c(Cl)cccc2Cl)c2nc(Cc3ccc(OCCO)cc3)[nH]c(=O)c12,,0.0306 µM (active)

SMILES,"activity change, negative = viability loss",Potency
CN(C)/N=N/c1nc[nH]c1C(N)=O,9.55%,
CC(C)(C(=O)NCC(F)(F)C(F)(F)F)C(=O)NC1C(=O)Nc2ccccc2-c2ccccc21 (stereo unspecified),-13.8%,
Cn1c(=O)c(-c2c(Cl)cccc2Cl)cc2cnc(Nc3cccc(C(=O)O)c3)nc21,0.231%,
NC(=O)c1ccc2nc(-c3ccc(Oc4ccc(Cl)cc4)cc3)[nH]c2c1,,0.0217 µM (active)
CCN(CC)CCOc1ccc(/C(=C(\Cl)c2ccccc2)c2ccccc2)cc1,,126 µM (active)
COc1cc2c(Nc3ccc(NC(=O)c4ccccc4)cc3)ncnc2cc1OCCCN1CCOCC1,,24.3 µM (active)
Nc1ccc(C(=O)Nc2cccc(-c3nc(N4CCOCC4)c4oc5ncccc5c4n3)c2)cn1,-21.6%,
COC(C(=O)N1Cc2[nH]nc(NC(=O)c3ccc(N4CCN(C)CC4)cc3)c2C1)c1ccccc1 (stereo unspecified),3.38%,
O=c1c(-c2ccc(O)cc2)coc2cc(O)cc(O)c12,10.9%,
O=C(c1ccc(/C=C/c2n[nH]c3ccccc23)cc1)N1CCNCC1,,21.7 µM (active)
Cc1ccc(-n2[nH]c(C)c(N=Nc3cccc(-c4cccc(C(=O)O)c4)c3O)c2=O)cc1C,-11%,
CC(C)C[C@H](NC(=O)[C@H](CCc1ccccc1)NC(=O)CN1CCOCC1)C(=O)N[C@@H](Cc1ccccc1)C(=O)N[C@@H](CC(C)C)C(=O)[C@@]1(C)CO1,,3.43 µM (active)
COc1ccc2c(c1)c(CC(=O)O)c(C)n2C(=O)c1ccc(Cl)cc1,-25.1%,
CCc1c2c(nc3ccc(O)cc13)-c1cc3c(c(=O)n1C2)COC(=O)[C@]3(O)CC,,0.611 µM (active)
COCCOc1nc(-c2ccc(Cl)c(Cl)c2)n(-c2ccc(NC(=O)CCl)cc2)n1,,12.2 µM (active)
C1CCC(C(CC2CCCCN2)C2CCCCC2)CC1 (stereo unspecified),,27.3 µM (active)
Nc1ccc(-c2ccc3ncc4ccc(=O)n(-c5cccc(C(F)(F)F)c5)c4c3c2)cn1,,0.0544 µM (active)
Cc1ccc(C(=O)Nc2ccc(CN3CCN(C)CC3)c(C(F)(F)F)c2)cc1C#Cc1cnc2cccnn12,,17.2 µM (active)

# — PubChem BioAssay AID1345085 (National Center for Advancing Translational Sciences (NCATS), 2018)
